SMN2 splice enh: SMN2 splice variant enhancement. Potency, µM (highest dose often 46.1 µM), for the others: at the highest dose activity change, positive = activation, hits mostly activators. HEK293 SMN2-luciferase splicing reporter, luminescence, 30-36 h. 210,000 tested, 2.8% active. AID 1458; also: % of control where 0% means no effect; nearly all actives have a fitted effect of over 55% in size
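HEK293 cells carry an SMN2 minigene-luciferase reporter in which exon 7 inclusion puts luciferase in frame. Cells were seeded at 2000 cells/well, attached for 10-12 hours, then exposed to compounds for 30-36 hours at 37C before ONE-Glo luminescence.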
Rab9 prom act: Rab9 promoter activation; Huh7 Rab9 promoter-luciferase reporter, luminescence, 24 h; Potency, µM (top dose mostly 9.22 µM), inactives show at the highest dose activation, negative = inhibition, most hits filed as activators; 320,000 tested, 2.8% active; AID 485297; also: % of control where 0% means no effect; nearly all actives have a fitted effect of over 60% in size
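Promoter activation is measured as luciferase luminescence in Huh7 cells stably transfected with a Rab9 promoter–luciferase construct, following 24 h compound exposure at 37 °C and 10 min reagent incubation at ambient temperature.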
NPC1 prom act: NPC1 promoter activation. Huh7 NPC1 promoter luciferase reporter, 24 h. Potency, µM (series often up to 9.22 µM), for the others: top-dose activation, most hits filed as activators. 320,000 tested, 2.4% active; also: % of control where 0% means no effect; nearly all actives have a fitted effect of over 60% in size
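Huh7 reporter cells (NPC1 promoter driving luciferase) are dosed with compound for 24 h at 37 °C, 5% CO2; luciferase detection reagent is then added and luminescence measured after 10 min at ambient temperature.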
ELG1 genotoxic: genotoxicity induction in ELG1-luciferase HEK293T cells; 330,000 tested, 1.3% active; AID 504466; HEK293T ELG1-luciferase reporter, luminescence, 16 h; Potency, µM (highest dose often 46 µM), inactives show at the top dose activity change, positive = activation, usual class: activators; also: % of control where 0% means no effect; nearly all actives have a fitted effect of over 60% in size
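Genotoxicity was scored as increased ELG1-luciferase reporter signal, measured by ONE-Glo luminescence (30 min, room temperature). Compound or vehicle exposure of the HEK293T reporter cells lasted 16 hr at 37°C.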
Luc counter: counter-screen: inhibitors of Kinase-Glo firefly luciferase. Q27757. Potency, µM (titrated, usually from 38.3 µM), inactives show at the top dose activity change, negative = inhibition, hits mostly inhibitors. Kinase-Glo luciferase, ATP luminescence, 8 min. AID 1379. 200,000 tested, 0.28% active; also: % is scaled to controls: 0 for no effect and ±100 for the full control effect; nearly all actives have a fitted effect of over 60% in size
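Light output from Kinase-Glo luciferase with luciferin and 10 uM ATP in 50 mM imidazole pH 7.2, KCl, MgCl2, Tween 20, BSA; compound pin-delivered, 8-min ambient incubation, then luminescence read.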
FLuc modulator: firefly luciferase modulation, counter-screen for miR-21 project. 360,000 tested, 6.9% active. purified FLuc, Km substrates, luminescence inhibition. AID 588342. P08659. Potency, µM (titrated, usually from 57.5 µM), inactives show at the top dose activity change, negative = inhibition, usual class: inhibitors;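 also: plate controls were vehicle for no effect and reference inhibitor for full effect; nearly all actives have a fitted effect of over 55% in size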
Target sequence (P08659 whole entry, looked up): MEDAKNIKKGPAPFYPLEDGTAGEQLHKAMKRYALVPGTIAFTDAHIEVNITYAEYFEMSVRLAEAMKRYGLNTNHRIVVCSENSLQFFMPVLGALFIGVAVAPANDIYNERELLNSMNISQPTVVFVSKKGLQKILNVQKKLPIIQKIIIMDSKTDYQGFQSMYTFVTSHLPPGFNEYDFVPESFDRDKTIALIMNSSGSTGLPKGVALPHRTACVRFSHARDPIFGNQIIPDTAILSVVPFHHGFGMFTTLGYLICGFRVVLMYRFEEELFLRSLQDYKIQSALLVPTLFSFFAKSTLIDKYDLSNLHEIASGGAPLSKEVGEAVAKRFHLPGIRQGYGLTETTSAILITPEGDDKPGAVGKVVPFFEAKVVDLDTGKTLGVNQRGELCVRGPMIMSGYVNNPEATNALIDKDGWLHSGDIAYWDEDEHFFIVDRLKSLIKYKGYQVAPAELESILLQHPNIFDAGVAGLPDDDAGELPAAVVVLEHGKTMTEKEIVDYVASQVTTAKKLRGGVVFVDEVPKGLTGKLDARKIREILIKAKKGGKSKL
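Purified P. pyralis luciferase, 10 nM final, with Km-level 10 uM D-luciferin and 10 uM ATP in 50 mM Tris acetate pH 7.5, 10 mM Mg acetate, 0.01% Tween-20, 0.05% BSA; 6-point qHTS titration about 60 µM downward; luminescence read.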
* hit, by the source's call; u = inconclusive; x = not tested or not shown; [ ] = another dose, or the depositor's remark. Sampled rows, rich in hits. Any-hit rate of the full collection: about 7.5%. Calls follow the shape of the dose curve; as a rule, active = well fitted curve in the direction sought with a large enough effect; inconclusive = small, poorly fitted or top-dose-only effect, or another doubt; inactive = no such curve, though single readings can be large; an effect the other way counts as inactive or inconclusive. Potency is read from the fitted curve at half-maximal effect.

SMILES	SMN2 splice enh	Rab9 prom act	NPC1 prom act	ELG1 genotoxic	Luc counter	FLuc modulator
COc1ccc(Cl)cc1NC(=O)Nc1cc(C)on1	x	0.5µM*	1.4µM*	1.3µM*	x	6µM*
COc1cccc(CNC(=O)Cc2ccc(NC(=O)C3=C(C)OCCS3)cc2)c1	x	3.2µM*	u	u	x	1.9µM*
Cc1nn(CC(C)C(=O)N2CCN(S(=O)(=O)c3ccc(Cl)cc3)CC2)c(C)c1C (stereo not given)	x	5%	1%	-4%	x	-3%
N/C(Cc1ccc([N+](=O)[O-])cc1)=N\OC(=O)COc1ccccc1Cl	-3%	-3%	0%	2%	0%	-20%
CCOn1c(=O)c(-c2cc3ccccc3o2)[n+]([O-])c2ccccc21	16µM*	2.8µM*	3.5µM*	u	-1%	u
Cc1ccc(CNC(=O)NC23CC4CC(CC(C4)C2)C3)cc1	-20%	-4%	-1%	-2%	0%	-1%
Cc1ccc(C(C)(C)C)c(SCC(=O)Nc2nnc(C)s2)c1	x	-2%	-1%	-1%	x	1%
COc1cc(C(=O)NCc2ccc(-c3nc4ccccc4s3)cc2)cc(OC)c1OC	18µM*	u	23%	u	-4%	0.6µM*
COc1ccc(-n2nc(C(=O)NCc3ccc(F)cc3)c3c4ccccc4n(C)c3c2=O)cc1	0%	x	x	x	x	4%
O=C(NCCN1C(=O)C2C3C=CC(C3)C2C1=O)Nc1ccc(Br)cc1 (stereo not given)	11µM*	2.2µM*	3.2µM*	8.2µM*	3%	11µM*
CCc1cccc(NC(=O)CCc2c(C)nn(-c3ccc(N4CCCCC4)nn3)c2C)c1	x	u	24%	14%	x	11µM*
CCCCCC(=O)Nc1ccc(-c2csc(N)n2)cc1	x	u	4%	u	x	17µM*
O=C(NC(=S)Nc1ccccc1Br)c1ccco1	x	u	u	u	x	11µM*
CCN(C(=O)CSc1nc2ccccc2n1CC(=O)Nc1ccccc1C)c1ccccc1	x	x	x	x	x	3%
COc1ccccc1C(=O)Nc1ccc(C(=O)/C=C/c2cccs2)cc1	-15%	-9%	-2%	1%	-1%	-19%
O=C(/C=C/c1ccc2ccccc2n1)N1CCN(c2ccccc2)CC1	-12%	1%	2%	-6%	0%	-17%
COc1ccc(-c2c(C)nc3c(-c4ccc(F)cc4)cnn3c2N)cc1	x	0.45µM*	0.5µM*	u	x	0.85µM*
COc1ccc(/C=N\NC(=O)O)cc1	-7%[9.22 µM]	x	x	x	-5%[7.66 µM]	x
CCOC(=O)c1cc(C(=O)Nc2ccc(C)c(F)c2)nn1C	42%	2.8µM*	4µM*	u	-4%	7.6µM*
CCN(c1cccc(C)c1)S(=O)(=O)c1ccc(-c2ccc(=O)[nH]n2)o1	x	-2%	0%	u	x	3%
Cc1ccc(/C=C/C(=O)c2ccc(C)cc2)cc1	-1%	23%	10%	u	0%	1.3µM*
Cc1cc(-c2nc(-c3ccc(C(C)(C)C)cc3)no2)no1	x	0.56µM*	1µM*	u	x	3µM*
O=C(N/N=C/C1CCCCC1)c1cc(Cl)ccc1O	-11%	-7%	-4%	3%	0%	12µM*
CCOC(=O)c1ccc2c(c1)N(Cc1cccc(C(F)(F)F)c1)C(=O)c1ccccc1S2(=O)=O	x	x	x	x	x	5%
CCc1c(C)nc2ncnn2c1Nc1ccc(C(C)=O)cc1	16%	13%	27%	18µM*	3%	27µM*
SMILES	SMN2 splice enh	Rab9 prom act	NPC1 prom act	ELG1 genotoxic	Luc counter	FLuc modulator
CCOC(=O)Cn1cnc2c(sc3nc(C)cc(C)c32)c1=O	x	u	u	u	x	12µM*
COc1cccc(/C=N/Nc2ncnc3c2[nH]c2ccc(C)cc23)c1OC	x	24%	17%	8%	x	1.5µM*
O=C(CNS(=O)(=O)c1ccc(Br)cc1)Nc1ccc2c(c1)OCCO2	x	-2%	-7%	0%	x	-7%
CCCCCC(=O)OCCc1c(C)nc2nc[nH]n2c1=O	13%	-18%	1%	-2%	1%	-17%
COc1ccc(NC(=O)c2cc3c(s2)-c2c(C)cccc2OC3)cc1Cl	0%	x	x	x	x	-2%
O=C(NC1CCCCCC1)c1ccc2c(=O)n3c(nc2c1)CCCCC3	13µM*	2µM*	2.8µM*	3.5µM*	-7%	8.5µM*
CC1CN(C(=O)CCC(=O)N2CCOCC2)c2ccccc2O1 (stereo not given)	x	7%	-3%	3%	x	-3%
CCc1nnc(NC(=O)CSc2ccc(-c3ccccc3OC)nn2)s1	-3%	-4%	-7%	8%	-1%	u
CCOc1ccccc1NC(=O)Nc1ccc2c(c1)CCC2	x	u	u	u	x	6.7µM*
Brc1cccc(-c2nnn3c2nc(NCc2ccc4c(c2)OCO4)c2ccccc23)c1	14µM*	x	x	x	x	-8%
CCCC(=O)Nc1cccc(-c2nc3ccccc3c(=O)o2)c1	x	17%	1%	-4%	-15%	1.3µM*
Cc1ccc2c(c1)NC(=O)CC(c1ccccc1)=N2	u	u	10%	13%	-7%	12µM*
O=C(c1ccccc1)c1c[nH]c2cc3c(cc2c1=O)OCO3	17%	1%	-7%	6%	-2%	0%
Oc1ccc2ccccc2c1/C=N/Nc1ccccc1	u	0%	0%	u	0%	6µM*
CCN(CC(=O)Nc1ccc(NC(C)=O)cc1)C(=O)c1ccc(N2CCC(C)CC2)c([N+](=O)[O-])c1	x	-1%	-1%	0%	x	17µM*
Clc1ccc(-c2nnc(CCc3ccccc3)o2)c(Cl)c1	13µM*	2µM*	2.5µM*	u	-1%	5.4µM*
Cc1cc(C)cc(NC(=O)CNS(=O)(=O)c2ccc3nc(C)sc3c2)c1	0%	x	x	x	x	-11%
COc1ccc(/C=N/Nc2nccnc2Cl)c(OC)c1	27%	u	16%	u	13µM*	11µM*
COc1cn(-c2ccccc2)nc1C(=O)OCC(=O)Nc1ccc(C)c(C)c1	x	-2%	-2%	11%	x	x

High-throughput results: PubChem BioAssay, National Center for Advancing Translational Sciences (NCATS)
